From PubChem BioAssay
DT40 TDP1 no CPT – qHTS for Inhibitors of human tyrosyl-DNA phosphodiesterase 1 (TDP1): qHTS in cells in absence of CPT; DT40 Tdp1-/- hTDP1 cells, no CPT, ATP luminescence, 48 h; Potency, µM (top dose mostly 46.2 µM), actives largely listed as inhibitors; 420,000 tested, 15% active; AID 686978, 2013; note: nearly all actives have a fitted effect of over 55% in size
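Readout: luminescence from CellTiter-Glo after 30 min in the dark at RT. Cells: DT40 Tdp1-/- with stable hTDP1, 400/well. Exposure: compounds alone, ≥48 hr, 37 °C.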
TDP1 cell CPT – DT40-hTDP1 cell growth loss with CPT; chicken DT40 Tdp1-/-;hTDP1 cells + 20 nM CPT, ATP luminescence, 48 h; Potency, µM (series often up to 46.2 µM), most hits filed as inhibitors; 420,000 tested, 12% active; AID 686979; note: nearly all actives have a fitted effect of over 55% in size
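Cell growth measured by CellTiter-Glo luminescence after a minimum 48 h, 37 C compound exposure with 20 nM CPT in Tdp1-knockout DT40 cells stably expressing hTDP1, seeded 400/well; qHTS titration format.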
HT1080 IDH1KD tx – kills HT-1080 cells with IDH1 knockdown; HT-1080 IDH1 knockdown viability, ATP luminescence, 48 h; Potency, µM (titrated, usually from 46.1 µM), actives largely listed as cytotoxic; 360,000 tested, 2% active; AID 686971
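% activity derives from luminescence (CellTiter-Glo), normalised to DMSO and no-cell wells. HT-1080-IDH1KD cells, 750/well, had 48 h compound exposure at 37 °C.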
IL1B secr inh – inhibitors of inflammasome signaling (IL-1 beta secretion). THP-1 LPS/ATP IL-1B secretion, AlphaLISA, 16 h; stronger effect = lower value. activity change, % at 57.5 µM. 360,000 tested, 4.7% active. AID 743279; in the data active = activity change below about -50%; inconclusive = mostly about -30% to -49%
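THP-1 cells pretreated 1 hr with compounds (up to 57.5 uM final), then stimulated with LPS (250 ng/mL final) plus ATP (1.25 mM final); secreted IL-1B measured by AlphaLISA after 16 hr, decreased signal indicating inhibition.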
HT1080-NT tox – kills 2HG-producing HT-1080-NT fibrosarcoma cells. 360,000 tested, 1.6% active. AID 686970. Potency, µM (top dose mostly 46.1 µM), usual class: cytotoxic. HT-1080-NT fibrosarcoma viability, CellTiter-Glo ATP luminescence, 48 h;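 note: NT is the 2HG producing partner of a matched IDH1 knockdown line; nearly all actives have a fitted effect of over 55% in size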
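Luminescent CellTiter-Glo readout after 48 hours of compound exposure at 37 degrees C defined viability of HT-1080-NT cells. Activity was normalized to DMSO wells and cell-free media wells; concentration-response curves were fitted and assigned curve classes.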
A number is an active result; n = inactive; u = inconclusive; x = not tested or not shown; [ ] = remark or other dose. Shown are actives, neighbours in structure and some others; about 19% of the full set was active somewhere. Unless noted, calls come from the whole dose curve; as a rule, active = well fitted curve in the direction sought with a large enough effect; inconclusive = small, poorly fitted or top-dose-only effect, or another doubt; inactive = no such curve, though single readings can be large; an effect the other way counts as inactive or inconclusive.

SMILES | DT40 TDP1 no CPT | TDP1 cell CPT | HT1080 IDH1KD tx | IL1B secr inh | HT1080-NT tox
O=C(Nc1ccncc1)C1C(=O)c2ccccc2N(Cc2ccccc2)C1=O (configuration not stated) | 0.71µM | 1µM | x | x | x
Cc1cc2ccccc2n1CCNC(=O)c1cccc(Cl)c1 | 7.3µM | 15µM | x | x | x
Cc1cc(OC(C)C(=O)NCCc2c[nH]c3ccccc23)c2c(C)cc(=O)oc2c1 (configuration not stated) | u | 16.4µM | n | n | n
CCSc1nnc(NC(=O)C2Cc3ccccc3CN2S(=O)(=O)CC)s1 (configuration not stated) | 16µM | u | n | n | n
Cc1ccc(S(=O)(=O)N2CCCCC2)cc1NC(=O)Cn1ncc(Cl)c(Cl)c1=O | 2.1µM | 4.6µM | 15µM | -102 | 21µM
CC(C)c1ccc(NC(=O)C2(C)Cc3c(-c4cccc(C(F)(F)F)c4)ccnc3O2)cc1 (configuration not stated) | u | 16µM | n | n | n
COC(CNC(=O)c1cc(-c2ccncc2)nc2ccc(S(=O)(=O)N3CCOCC3)cc12)OC | n | n | n | n | n
Cc1cc(-c2ccc(C)c(S(=O)(=O)N3CC(=O)Nc4ccccc43)c2)on1 | n | n | n | n | n
COc1ccccc1C1CC(c2ccc(Cl)cc2)Nc2ncnn21 (configuration not stated) | 21µM | 15µM | n | n | n
Cc1ccc(-n2nnnc2Sc2nc([N+](=O)[O-])nn2C)cc1 | u | u | u | -57 | u
COc1ccc(OC)c(NC(=O)Cc2coc3ccc(C)cc23)c1 | u | u | n | n | n
CN(C)CCNc1nc2sc3c(c2c(=O)n1-c1ccc(F)cc1)CCCCC3 | u | 21µM | u | -54 | 23µM
CCOC(=O)C1(CCOc2ccccc2)CCN(Cc2cc(OC)c(O)c(OC)c2)CC1 | u | 29µM | n | n | n
COc1ccccc1NS(=O)(=O)c1cc(NC(=O)c2cc(F)c(F)c(F)c2F)ccc1N1CCOCC1 | 16µM | u | n | n | n
NC(=O)c1cccc(-c2coc3c(C(=O)NCCc4ccccc4)cccc23)c1 | u | u | n | n | n
COc1ccc2c(c1)-c1nc(NC(=O)c3ccc(OC)c(Br)c3)sc1CC2 | 8.2µM | u | x | x | x
CN(C)CCN(C(=O)CN1C(=O)c2ccccc2C1=O)c1nc2cc3c(cc2s1)OCO3 | u | n | n | n | n
CC(C)(C)OC(=O)C[C@@H]1C/C=C\C[C@@H](CC(=O)N(CCO)Cc2ccccc2)C(=O)NC[C@H](c2ccccc2)OC1=O | u | 12µM | n | n | u
CCN(CC)C(=O)c1sc2nc(-c3ccccn3)[nH]c(=O)c2c1C | 11.6µM | 23.1µM | n | n | n
CCOC(=O)c1cc2sccc2n1CC(=O)c1ccc2c(c1)OCCO2 | 13µM | 15µM | n | n | n
Cc1ccc(NC(=O)c2ccc(Cn3cc(Br)cn3)o2)cc1 | 21µM | u | n | n | n
CC1(C2CC(C(F)(F)F)n3nc(C(=O)O)cc3N2)CC1 (configuration not stated) | n | n | n | n | n
Cc1cc(S(=O)(=O)Nc2ccc(C(=O)NCc3ccncc3)cc2)ccc1F | n | n | n | n | n
COc1ccc(NC(=O)CSc2nc(-c3ccc(OC)cc3)[nH]c2-c2ccc(F)cc2)cc1 | n | n | x | x | x
OC(c1cccc(Cl)c1)c1nc(/C=C/c2ccc(C(F)(F)F)cc2)cs1 (configuration not stated) | u | 23µM | u | n | u
SMILES | DT40 TDP1 no CPT | TDP1 cell CPT | HT1080 IDH1KD tx | IL1B secr inh | HT1080-NT tox
COC(=O)c1ccc(CC(=O)c2nc3ccccc3s2)cc1 | n | n | n | n | n
Cc1oc2ncn(CC(C)C)c(=O)c2c1C(=O)Nc1cccc(C(F)(F)F)c1 | n | n | x | x | x
Cn1ccnc1-c1ccc(-c2nccn2C)cc1 | n | n | n | n | n
CCc1nc(SCC(=O)c2cccs2)c2oc3ccccc3c2n1 | 18.4µM | u | n | n | n
CSc1c(CN2CCN(C)CC2)c2ccccc2n1C | n | n | n | n | n
Cc1ccc(-c2nnn(CCC(=O)NC3CCCC3)n2)cc1 | n | n | n | n | n
Cc1cc(C(=O)Nn2c(-c3ccc(Br)cc3)nc3ccccc3c2=O)ccc1[N+](=O)[O-] | u | 29µM | u | n | 33µM
O=C1CN(CC(=O)NC2CCCc3ccccc32)CCN1 (configuration not stated) | n | n | n | n | n
COC(=O)COc1cccc2c(=O)n(CC(=O)N3CCC(C)CC3)ccc12 | n | n | n | -60.8 | n
COC(=O)c1ccccc1C(=O)N1CCC(CCC(=O)NC2CC2)CC1 | n | n | n | n | n
COc1ccc(C)cc1NC(=O)Cn1c(=O)oc2cc(S(=O)(=O)N3CCCCCC3)ccc21 | 12µM | 16µM | x | x | x
CN(CC(=O)NC(c1ccccc1)c1ccccc1)Cc1nc2ccccc2c(=O)[nH]1 | u | u | n | n | n
Cc1ccc(C(=O)/C=C/c2ccc(-c3ccccc3[N+](=O)[O-])o2)cc1 | 18.4µM | u | n[9.24 µM] | -95.5 | u
COc1ccc(N2CCN(C(=O)Oc3ccc([N+](=O)[O-])cc3)CC2)cc1 | 26µM | u | n | n | n
CCOc1ccccc1CNS(=O)(=O)c1ccc(-c2cnc(C3CC3)o2)cc1 | 0.651µM | 0.82µM | 1.16µM | n | 7.31µM
O=C(NN1CCOCC1)c1ccc(Cl)s1 | n | n | n | n | n
COC(=O)c1sccc1OCc1cccc(OC)c1 | n | n | n | n | n
Cc1ccc2[nH]c(=O)c(CN(Cc3ccc4c(c3)OCO4)Cc3nnnn3Cc3ccco3)cc2c1 | u | 11.6µM | n | -59.1 | n
Cc1nc2ccc(NS(=O)(=O)c3ccc(F)c(F)c3)cc2s1 | u | 18µM | n | n | n
O=C(Nc1ccccc1OCc1cc(=O)n2ccccc2n1)c1ccccc1F | n | u | x | x | x
Clc1cccc(-c2nc3c4ccccc4ccn3c2Cc2ccsc2)c1 | u | u | n | n | n
Cc1ccc(CNS(=O)(=O)c2ccc(-c3cnc(C4CC4)o3)cc2)cc1 | u | u | n | n | n
